30 molecules from PubChem BioAssay (EPA / NIEHS) can be followed below.

In general, AC50 refers to the concentration giving half of the maximal activity seen.

Molecules are shown by their SMILES. Results filed as inconclusive are left out. Active and inactive are the calls of the source. How the source made its calls, unless noted: active means hit-call score of the fitted dose curve at least 0.9, where 1 is the maximum; inconclusive means response in the unintended direction; inactive means score below 0.9.

Chain of human Norepinephrine Transporter (NET), SLC6A2 (gene 6530) (P23975 whole entry, looked up): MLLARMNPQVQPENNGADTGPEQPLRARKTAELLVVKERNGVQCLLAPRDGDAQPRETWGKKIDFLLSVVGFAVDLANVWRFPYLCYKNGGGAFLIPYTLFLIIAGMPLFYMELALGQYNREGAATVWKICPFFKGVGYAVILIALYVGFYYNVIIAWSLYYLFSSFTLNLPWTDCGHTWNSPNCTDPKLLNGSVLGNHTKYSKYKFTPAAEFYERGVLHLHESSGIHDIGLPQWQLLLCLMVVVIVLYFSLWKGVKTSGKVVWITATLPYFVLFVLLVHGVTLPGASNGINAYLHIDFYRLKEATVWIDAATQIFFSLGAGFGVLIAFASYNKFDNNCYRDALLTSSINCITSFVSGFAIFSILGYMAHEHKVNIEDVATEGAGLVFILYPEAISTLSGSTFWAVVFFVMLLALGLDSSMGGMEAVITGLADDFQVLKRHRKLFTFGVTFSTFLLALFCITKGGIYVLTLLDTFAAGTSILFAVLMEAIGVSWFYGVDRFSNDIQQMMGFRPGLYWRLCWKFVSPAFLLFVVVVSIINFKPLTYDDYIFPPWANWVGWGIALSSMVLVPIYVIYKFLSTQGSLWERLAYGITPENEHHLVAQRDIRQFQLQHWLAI
Chain of Norway rat Vesicular Monoamine Transporter (VMAT2), neurotransmitter transporter, Slc18a2 (gene 25549) (Q01827 whole entry, looked up): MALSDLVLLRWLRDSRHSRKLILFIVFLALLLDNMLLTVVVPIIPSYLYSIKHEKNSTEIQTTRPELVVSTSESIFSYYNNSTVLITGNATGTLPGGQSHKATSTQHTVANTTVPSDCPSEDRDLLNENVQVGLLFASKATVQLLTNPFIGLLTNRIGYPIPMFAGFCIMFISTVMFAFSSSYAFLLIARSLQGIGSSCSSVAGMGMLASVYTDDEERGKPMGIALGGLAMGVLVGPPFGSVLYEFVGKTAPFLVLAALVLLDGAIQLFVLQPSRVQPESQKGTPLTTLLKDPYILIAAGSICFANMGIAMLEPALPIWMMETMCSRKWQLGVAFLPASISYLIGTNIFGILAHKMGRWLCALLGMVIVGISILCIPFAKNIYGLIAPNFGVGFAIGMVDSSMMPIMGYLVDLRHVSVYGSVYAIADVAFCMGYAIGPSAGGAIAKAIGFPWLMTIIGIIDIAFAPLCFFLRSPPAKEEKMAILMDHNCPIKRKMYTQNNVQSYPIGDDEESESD
Chain of human Dopamine Transporter (DAT), SLC6A3 (gene 6531) (Q01959 whole entry, looked up): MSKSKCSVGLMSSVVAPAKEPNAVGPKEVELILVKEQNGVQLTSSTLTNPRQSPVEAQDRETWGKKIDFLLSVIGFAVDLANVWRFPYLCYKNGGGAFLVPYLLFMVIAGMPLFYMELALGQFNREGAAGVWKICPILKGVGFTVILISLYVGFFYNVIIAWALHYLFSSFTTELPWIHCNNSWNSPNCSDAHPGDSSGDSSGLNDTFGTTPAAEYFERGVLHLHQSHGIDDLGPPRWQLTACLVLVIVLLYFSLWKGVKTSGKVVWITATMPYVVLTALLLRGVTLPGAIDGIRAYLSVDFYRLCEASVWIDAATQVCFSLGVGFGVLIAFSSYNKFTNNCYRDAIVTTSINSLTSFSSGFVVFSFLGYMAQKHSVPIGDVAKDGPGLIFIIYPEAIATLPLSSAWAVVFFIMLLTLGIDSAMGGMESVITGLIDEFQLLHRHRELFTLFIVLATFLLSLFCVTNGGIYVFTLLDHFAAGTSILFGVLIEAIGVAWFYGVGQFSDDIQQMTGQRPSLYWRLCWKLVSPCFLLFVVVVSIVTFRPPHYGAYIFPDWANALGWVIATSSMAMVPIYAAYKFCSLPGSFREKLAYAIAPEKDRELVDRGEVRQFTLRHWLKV
Chain of Estrogen receptor (Homo sapiens) (P03372 whole entry, looked up): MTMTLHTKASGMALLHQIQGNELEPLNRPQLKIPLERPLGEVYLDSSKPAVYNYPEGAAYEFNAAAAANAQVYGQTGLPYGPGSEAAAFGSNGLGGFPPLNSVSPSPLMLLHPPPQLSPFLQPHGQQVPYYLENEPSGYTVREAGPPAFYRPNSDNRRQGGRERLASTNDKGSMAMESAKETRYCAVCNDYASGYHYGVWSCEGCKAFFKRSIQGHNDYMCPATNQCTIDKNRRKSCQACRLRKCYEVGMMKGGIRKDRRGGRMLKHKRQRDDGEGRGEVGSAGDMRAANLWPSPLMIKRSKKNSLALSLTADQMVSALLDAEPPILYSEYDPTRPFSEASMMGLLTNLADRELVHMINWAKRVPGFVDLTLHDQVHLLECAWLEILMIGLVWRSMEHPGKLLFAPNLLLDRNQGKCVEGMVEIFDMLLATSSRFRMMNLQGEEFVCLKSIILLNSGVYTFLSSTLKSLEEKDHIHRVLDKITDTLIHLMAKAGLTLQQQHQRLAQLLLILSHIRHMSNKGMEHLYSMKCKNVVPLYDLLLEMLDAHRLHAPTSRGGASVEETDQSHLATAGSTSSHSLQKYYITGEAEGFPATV

The first experiment concerns the target human Dopamine Transporter (DAT), SLC6A3 (gene 6531) (UniProt Q01959). The experiment can be described thus: NVS_TR_hDAT: NovaScreen (NVS) Transporter Assay for human Dopamine Transporter (DAT) (AID 2283374).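 Further: activity means loss of bound radioligand signal relative to DMSO.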 A digest of the protocol:
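Extracted human SLC6A3 protein incubated 1 h with radioligand and test chemical; bound fraction separated on filters and counted. Single 25 uM duplicate screen preceded concentration-response follow-up; positive and negative controls on every plate.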
In the case of `Cc1ccccc1OP(=O)(Oc1ccccc1)Oc1ccccc1`, the AC50 is 2.25 µM (active).

As to `CCOP(=O)(OCC)OC(=CCl)c1ccc(Cl)cc1Cl`, the AC50 was 25 µM (active).

Consider `CC(C)=CC1C(C(=O)OCc2cccc(Oc3ccccc3)c2)C1(C)C` (stereo not drawn), for which the AC50 was 17.2 µM (active).

As to `CCCCCCCCCCCCc1cccc(S(=O)(=O)O)c1`, the AC50 was 32.9 µM (active).

`Cc1cc(C(C)(C)c2ccc(O)c(C)c2)ccc1O`: the AC50 is 1.62 µM (active).

In the case of `[Cl][Sn]([c]1ccccc1)([c]1ccccc1)[c]1ccccc1`, the AC50 was 2.89 µM (active).

For `Oc1cccc(-c2ccccc2)c1`, the AC50 was 10.6 µM (active).

For the molecule `CC(C)N(C(=O)CCl)c1ccccc1`, the AC50 is 11.1 µM (active).

As for `Oc1ccc(Cc2ccc(O)cc2)cc1`, the AC50 is 9.05 µM (active).

Take `Cc1ccc(OP(=O)(Oc2ccc(C)cc2C)Oc2ccc(C)cc2C)c(C)c1`: the AC50 was 17.4 µM (active).

On to `CC(C)(C)c1ccccc1O`, for which the molecule was called inactive.

Turning to `O=[N+]([O-])c1ccc(Nc2ccccc2)cc1`, the AC50 is 5.62 µM (active).

The target in the next experiment is rat Serotonin Transporter (SERT), Slc6a4 (gene 25553) (UniProt P31652). Put plainly: NVS_TR_rSERT: NovaScreen (NVS) Transporter Assay for rat Serotonin Transporter (SERT) (AID 2283375). Summed up: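 Rat forebrain membranes were incubated with test chemical for 1 hour; radioligand binding to SERT was measured by filter-based scintillation counting. Primary screen ran in duplicate at 25 uM, with actives followed up in concentration series; DMSO served as negative control.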
Chain of rat Serotonin Transporter (SERT), Slc6a4 (gene 25553) (P31652 whole entry, looked up): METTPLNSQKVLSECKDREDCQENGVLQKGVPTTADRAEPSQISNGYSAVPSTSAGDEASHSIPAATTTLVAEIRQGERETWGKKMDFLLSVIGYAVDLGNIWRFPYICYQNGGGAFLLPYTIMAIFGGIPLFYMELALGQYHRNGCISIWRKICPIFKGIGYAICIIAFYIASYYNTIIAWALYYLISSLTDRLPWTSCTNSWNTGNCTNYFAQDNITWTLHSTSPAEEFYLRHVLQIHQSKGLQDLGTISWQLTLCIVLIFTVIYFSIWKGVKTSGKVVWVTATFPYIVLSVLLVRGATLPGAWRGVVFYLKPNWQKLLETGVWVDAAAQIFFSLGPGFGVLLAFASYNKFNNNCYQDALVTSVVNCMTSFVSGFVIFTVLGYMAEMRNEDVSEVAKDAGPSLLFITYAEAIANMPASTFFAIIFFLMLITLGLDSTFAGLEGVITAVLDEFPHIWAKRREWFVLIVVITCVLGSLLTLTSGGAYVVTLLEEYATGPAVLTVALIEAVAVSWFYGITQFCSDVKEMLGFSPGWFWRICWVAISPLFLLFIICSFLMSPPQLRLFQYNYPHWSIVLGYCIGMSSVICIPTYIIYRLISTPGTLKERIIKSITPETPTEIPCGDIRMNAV
On to `O=C1C=CC(=O)c2ccccc21`, for which the AC50 is 28.9 µM (active).

Regarding `N#Cc1ccccc1N`, the AC50 was 17.6 µM (active).

For the molecule `Cc1ccc(CCl)cc1`, the AC50 is 16.6 µM (active).

For `O=[N+]([O-])c1cccc2ccccc12`, the AC50 is 9.17 µM (active).

Consider `Nc1nc(N)nc(Cl)n1`, for which the result was inactive.

For a further experiment, the target named is Norway rat Vesicular Monoamine Transporter (VMAT2), neurotransmitter transporter, Slc18a2 (gene 25549) (UniProt Q01827). Put plainly: NVS_TR_rVMAT2: NovaScreen (NVS) Transporter Assay for Norway rat Vesicular Monoamine Transporter (VMAT2), neurotransmitter transporter (AID 2283376).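 Further: actives lower the bound radioligand signal below the DMSO level.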 Summed up:
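Binding endpoint from rat forebrain tissue, cell-free; 1 h incubation; filtered radioligand counted; 25 uM duplicate primary then dose series; DMSO negative control.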
On to `CCOP(=O)(OCC)OC(=CCl)c1ccc(Cl)cc1Cl`, for which the AC50 was 10.9 µM (active).

On to `[Cl][Sn]([c]1ccccc1)([c]1ccccc1)[c]1ccccc1`, for which the call was inactive.

With `Oc1cccc(-c2ccccc2)c1`, the result was inactive.

As for `O=C(O)COc1cc(Cl)c(Cl)cc1Cl`, the molecule was classed as inactive.

Turning to `Oc1cc(Cl)c(Cl)cc1Cl`, the molecule was called inactive.

The target of another experiment is human Norepinephrine Transporter (NET), SLC6A2 (gene 6530) (UniProt P23975). The experiment can be described thus: NVS_TR_hNET: NovaScreen (NVS) Transporter Assay for human Norepinephrine Transporter (NET) (AID 2283377).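 Further: cell-free membrane protein extracted from CHO cells expressing human NET.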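 On AC50: displacement of radioligand from human NET seen as loss of scintillation signal.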 A digest of the protocol:
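In this cell-free binding screen, chemicals at 25 uM (duplicate) compete with a radioligand for CHO-derived human NET over 1 hour, with filter-based radiodetection.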
Turning to `CCCCCCCCCCCCc1cccc(S(=O)(=O)O)c1`, the AC50 is 18.7 µM (active).

As to `Cc1cc(C(C)(C)c2ccc(O)c(C)c2)ccc1O`, the AC50 was 8.57 µM (active).

On to `[Cl][Sn]([c]1ccccc1)([c]1ccccc1)[c]1ccccc1`, for which the AC50 was 1.19 µM (active).

For `Oc1cccc(-c2ccccc2)c1`, the result was inactive.

Take `Oc1ccc(Cc2ccc(O)cc2)cc1`: the AC50 was 25 µM (active).

With `Cc1ccc(OP(=O)(Oc2ccc(C)cc2C)Oc2ccc(C)cc2C)c(C)c1`, the AC50 was 1.47 µM (active).

In the case of `O=[N+]([O-])c1ccc(Nc2ccccc2)cc1`, the AC50 was 20.4 µM (active).

For the molecule `N#Cc1ccccc1N`, the call was inactive.

As to `Oc1cc(Cl)c(Cl)cc1Cl`, the AC50 is 10.8 µM (active).

The target of another experiment is mouse Estrogen Receptor alpha (Era), Esr1 (gene 13982) (UniProt P19785). Put plainly: NVS_NR_mERa: NovaScreen (NVS) Nuclear Receptor Binding Assay for mouse Estrogen Receptor alpha (Era) (AID 2283378).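 Further: hit means loss of bound radioligand signal relative to DMSO.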 A digest of the protocol: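 Cell-free radioligand binding with extracted mouse Era protein; competitive displacement of radiolabelled ligand, read by filter-based scintillation counting 18 hours after dosing. Loss of signal versus DMSO baseline taken as binding; single screening concentration 25 uM, actives followed in concentration series.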
Chain of mouse Estrogen Receptor alpha (Era), Esr1 (gene 13982) (P19785 whole entry, looked up): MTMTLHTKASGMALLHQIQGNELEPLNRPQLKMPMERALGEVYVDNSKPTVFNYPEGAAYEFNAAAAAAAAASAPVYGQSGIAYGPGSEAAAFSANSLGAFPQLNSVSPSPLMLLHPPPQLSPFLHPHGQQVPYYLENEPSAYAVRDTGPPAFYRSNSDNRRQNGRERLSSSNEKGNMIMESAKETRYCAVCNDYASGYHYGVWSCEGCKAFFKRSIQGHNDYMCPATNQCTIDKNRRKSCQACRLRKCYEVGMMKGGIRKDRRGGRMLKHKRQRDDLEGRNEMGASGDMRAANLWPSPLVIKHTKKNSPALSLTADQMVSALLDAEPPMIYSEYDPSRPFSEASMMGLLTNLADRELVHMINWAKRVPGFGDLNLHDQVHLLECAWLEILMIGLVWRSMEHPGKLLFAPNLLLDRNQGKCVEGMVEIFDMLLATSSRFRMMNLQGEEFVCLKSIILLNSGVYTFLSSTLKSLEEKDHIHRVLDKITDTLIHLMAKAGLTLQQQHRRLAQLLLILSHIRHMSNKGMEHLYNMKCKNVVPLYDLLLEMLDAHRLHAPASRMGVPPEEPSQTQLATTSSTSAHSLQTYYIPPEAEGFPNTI
With `O=S1OC[C@@H]2[C@H](CO1)[C@]1(Cl)C(Cl)=C(Cl)[C@@]2(Cl)C1(Cl)Cl` (stereo partly drawn), the molecule was called inactive.

With `O=C1c2ccccc2C(=O)C1C(=O)C(c1ccccc1)c1ccc(Cl)cc1` (stereo not drawn), the AC50 is 1.12 µM (active).

Turning to `CCC[CH2][Sn]([Cl])([Cl])[CH2]CCC`, the outcome was inactive.

Turning to `CC(C)N(C(=O)CCl)c1ccccc1`, the AC50 is 6.48 µM (active).

Take `CC(=Cc1ccccc1)[N+](=O)[O-]`: the molecule was classed as inactive.

In the case of `Oc1c(Br)cc(Br)cc1Br`, the molecule was classed as inactive.

With `CCOCn1c(-c2ccc(Cl)cc2)c(C#N)c(Br)c1C(F)(F)F`, the outcome was inactive.

In the case of `O=S1(=O)OC(c2cc(Br)c(O)c(Br)c2)(c2cc(Br)c(O)c(Br)c2)c2ccccc21`, the molecule was classed as inactive.

For `O=[N+]([O-])c1ccc(Nc2ccccc2)cc1`, the molecule was classed as inactive.

Take `O=C(CCl)Nc1ccccc1`: the call was inactive.

A further experiment deals with Agonist Androgen Response Element (ARE), AR (gene 367) (UniProt P10275). The experiment can be described thus: OT_AR_ARELUC_AG_1440: Odyssey Thera (OT) 24-hour CHO-K1 Luciferase Assay for Agonist Androgen Response Element (ARE) (AID 2283379). A digest of the protocol: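 Luminescence increase above DMSO, read after a 24 h compound treatment of CHO-K1 cells expressing an androgen response element luciferase reporter, gives the single primary endpoint; concentration-response fitting used the positive direction.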
Chain of Agonist Androgen Response Element (ARE), AR (gene 367) (P10275 whole entry, looked up): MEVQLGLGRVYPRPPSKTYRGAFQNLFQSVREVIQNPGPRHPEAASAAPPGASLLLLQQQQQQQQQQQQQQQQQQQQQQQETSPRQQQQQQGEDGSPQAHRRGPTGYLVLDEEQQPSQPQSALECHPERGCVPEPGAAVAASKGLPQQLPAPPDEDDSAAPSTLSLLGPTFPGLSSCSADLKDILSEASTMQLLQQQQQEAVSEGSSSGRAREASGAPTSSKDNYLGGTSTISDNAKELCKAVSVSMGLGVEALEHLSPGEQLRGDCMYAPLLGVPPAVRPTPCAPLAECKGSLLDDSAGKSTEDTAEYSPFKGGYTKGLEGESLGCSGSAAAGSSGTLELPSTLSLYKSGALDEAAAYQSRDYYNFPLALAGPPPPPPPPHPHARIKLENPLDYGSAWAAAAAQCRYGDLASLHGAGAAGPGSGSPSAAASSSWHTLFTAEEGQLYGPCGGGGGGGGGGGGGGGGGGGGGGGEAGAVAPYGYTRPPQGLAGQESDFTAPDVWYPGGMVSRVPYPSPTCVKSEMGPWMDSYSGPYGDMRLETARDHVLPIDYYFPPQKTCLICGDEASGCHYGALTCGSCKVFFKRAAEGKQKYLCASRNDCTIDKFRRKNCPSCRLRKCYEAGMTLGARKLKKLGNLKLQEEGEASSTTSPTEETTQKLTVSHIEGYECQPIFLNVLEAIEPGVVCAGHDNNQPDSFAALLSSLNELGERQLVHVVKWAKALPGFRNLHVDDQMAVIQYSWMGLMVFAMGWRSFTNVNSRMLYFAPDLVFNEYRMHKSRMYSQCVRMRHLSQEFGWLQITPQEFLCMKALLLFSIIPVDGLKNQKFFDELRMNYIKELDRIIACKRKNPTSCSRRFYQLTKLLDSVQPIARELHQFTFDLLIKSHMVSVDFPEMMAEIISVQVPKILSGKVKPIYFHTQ
`O=S1OC[C@@H]2[C@H](CO1)[C@]1(Cl)C(Cl)=C(Cl)[C@@]2(Cl)C1(Cl)Cl` (stereo partly drawn): the call was inactive.

`O=C1c2ccccc2C(=O)C1C(=O)C(c1ccccc1)c1ccc(Cl)cc1` (stereo not drawn): the result was inactive.

With `COCCl`, the AC50 is 1.22 µM (active).

For the molecule `CC(C)N(C(=O)CCl)c1ccccc1`, the call was inactive.

For the molecule `CC(=Cc1ccccc1)[N+](=O)[O-]`, the result was inactive.

For `O=S1(=O)OC(c2cc(Br)c(O)c(Br)c2)(c2cc(Br)c(O)c(Br)c2)c2ccccc21`, the AC50 was 0.214 µM (active).

On to `O=[N+]([O-])c1ccc(Cl)c([N+](=O)[O-])c1`, for which the result was inactive.

Take `O=C(CCl)Nc1ccccc1`: the outcome was inactive.

Turning to `O=C(O)COc1cc(Cl)c(Cl)cc1Cl`, the molecule was classed as inactive.

In another experiment the target is Estrogen receptor (Homo sapiens) (UniProt P03372). The experiment can be described thus: OT_ERa_GFPERaERE_0480: Odyssey Thera (OT) 8-hour HeLa Transcription Induction Assay for Estrogen Receptor (AID 2283381; active means hit-call score of the fitted dose curve at least 0.9, where 1 is the maximum; inactive means score below 0.9). A digest of the protocol:
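An 8 h HeLa transcription-induction format with a GFP reporter under ERE control, read by fluorescence microscopy; single endpoint fitted positively with DMSO as baseline.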
Turning to `O=S1OC[C@@H]2[C@H](CO1)[C@]1(Cl)C(Cl)=C(Cl)[C@@]2(Cl)C1(Cl)Cl` (stereo partly drawn), the AC50 was 12.6 µM (active).

With `CC(C)=CC1C(C(=O)OCc2cccc(Oc3ccccc3)c2)C1(C)C` (stereo not drawn), the call was inactive.

As for `O=C1c2ccccc2C(=O)C1C(=O)C(c1ccccc1)c1ccc(Cl)cc1` (stereo not drawn), the molecule was classed as inactive.

For `CCC[CH2][Sn]([Cl])([Cl])[CH2]CCC`, the AC50 is 1.76 µM (active).

In the case of `CC(C)N(C(=O)CCl)c1ccccc1`, the molecule was called inactive.

Consider `CC(=Cc1ccccc1)[N+](=O)[O-]`, for which the AC50 was 16.6 µM (active).

Take `Oc1c(Br)cc(Br)cc1Br`: the outcome was inactive.

Take `CCOCn1c(-c2ccc(Cl)cc2)c(C#N)c(Br)c1C(F)(F)F`: the molecule was classed as inactive.

On to `O=S1(=O)OC(c2cc(Br)c(O)c(Br)c2)(c2cc(Br)c(O)c(Br)c2)c2ccccc21`, for which the call was inactive.

For the molecule `O=[N+]([O-])c1ccc(Cl)c([N+](=O)[O-])c1`, the AC50 is 8.64 µM (active).

With `Cc1cc(Cl)ccc1OC(C)C(=O)O` (stereo not drawn), the result was inactive.

`O=C(CCl)Nc1ccccc1`: the AC50 is 84.8 µM (active).

The target is the same in the next experiment. Put plainly: OT_ERa_GFPERaERE_0120: Odyssey Thera (OT) 2-hour HeLa Transcription Induction Assay for Estrogen Receptor (AID 2283382). A digest of the protocol:
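Two-hour compound treatment of HeLa cells preceded microscopy imaging of an inducible fluorescent reporter. Image-based quantification gave one endpoint, analysed for signal increase relative to DMSO controls.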
Turning to `O=S1OC[C@@H]2[C@H](CO1)[C@]1(Cl)C(Cl)=C(Cl)[C@@]2(Cl)C1(Cl)Cl` (stereo partly drawn), the molecule was classed as inactive.

For the molecule `CC(C)=CC1C(C(=O)OCc2cccc(Oc3ccccc3)c2)C1(C)C` (stereo not drawn), the molecule was classed as inactive.

For `O=C1c2ccccc2C(=O)C1C(=O)C(c1ccccc1)c1ccc(Cl)cc1` (stereo not drawn), the outcome was inactive.

Consider `CCC[CH2][Sn]([Cl])([Cl])[CH2]CCC`, for which the AC50 is 3.3 µM (active).

`CC(C)N(C(=O)CCl)c1ccccc1`: the molecule was classed as inactive.

In the case of `CC(=Cc1ccccc1)[N+](=O)[O-]`, the AC50 was 19.8 µM (active).

Take `Oc1c(Br)cc(Br)cc1Br`: the molecule was classed as inactive.

Take `CCOCn1c(-c2ccc(Cl)cc2)c(C#N)c(Br)c1C(F)(F)F`: the result was inactive.

On to `O=S1(=O)OC(c2cc(Br)c(O)c(Br)c2)(c2cc(Br)c(O)c(Br)c2)c2ccccc21`, for which the result was inactive.

As to `Cc1cc(Cl)ccc1OC(C)C(=O)O` (stereo not drawn), the molecule was classed as inactive.

Turning to `O=C(CCl)Nc1ccccc1`, the result was inactive.
